In PubChem BioAssay (NCATS) one finds outcome and Potency data, which are given here for eight compounds.

Records with an inconclusive call do not appear. Calls of active or inactive are those of the source. Unless noted, the call rests on the fitted dose curve; in most records, active means well fitted curve in the direction sought with a large enough effect; inconclusive means small, poorly fitted or top-dose-only effect, or another doubt; inactive means no such curve, though single readings can be large; an effect the other way counts as inactive or inconclusive.

For experiment [1], the target named is Atrial natriuretic peptide receptor 1 (Homo sapiens) (UniProt P16066). The experiment is described as follows: Natriuretic polypeptide receptor (hNpr1) antagonism - Pilot screen (AID 1347049; calls by dose curve;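 further: agonist-evoked cGMP luminescence read 20 min after hNppA addition; series mostly up to about 58 µM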). Put shortly: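 HEK293 cells co-expressing hNpr1 and the GloSensor pGS-40F cGMP luciferase sensor were preloaded with 2% GloSensor reagent for 2 h. Compounds were added for 30 min at room temperature, then cells were stimulated with 0.1 nM hNppA for 20 min before luminescence readout.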
Chain of Atrial natriuretic peptide receptor 1 (Homo sapiens) (P16066 whole entry, looked up): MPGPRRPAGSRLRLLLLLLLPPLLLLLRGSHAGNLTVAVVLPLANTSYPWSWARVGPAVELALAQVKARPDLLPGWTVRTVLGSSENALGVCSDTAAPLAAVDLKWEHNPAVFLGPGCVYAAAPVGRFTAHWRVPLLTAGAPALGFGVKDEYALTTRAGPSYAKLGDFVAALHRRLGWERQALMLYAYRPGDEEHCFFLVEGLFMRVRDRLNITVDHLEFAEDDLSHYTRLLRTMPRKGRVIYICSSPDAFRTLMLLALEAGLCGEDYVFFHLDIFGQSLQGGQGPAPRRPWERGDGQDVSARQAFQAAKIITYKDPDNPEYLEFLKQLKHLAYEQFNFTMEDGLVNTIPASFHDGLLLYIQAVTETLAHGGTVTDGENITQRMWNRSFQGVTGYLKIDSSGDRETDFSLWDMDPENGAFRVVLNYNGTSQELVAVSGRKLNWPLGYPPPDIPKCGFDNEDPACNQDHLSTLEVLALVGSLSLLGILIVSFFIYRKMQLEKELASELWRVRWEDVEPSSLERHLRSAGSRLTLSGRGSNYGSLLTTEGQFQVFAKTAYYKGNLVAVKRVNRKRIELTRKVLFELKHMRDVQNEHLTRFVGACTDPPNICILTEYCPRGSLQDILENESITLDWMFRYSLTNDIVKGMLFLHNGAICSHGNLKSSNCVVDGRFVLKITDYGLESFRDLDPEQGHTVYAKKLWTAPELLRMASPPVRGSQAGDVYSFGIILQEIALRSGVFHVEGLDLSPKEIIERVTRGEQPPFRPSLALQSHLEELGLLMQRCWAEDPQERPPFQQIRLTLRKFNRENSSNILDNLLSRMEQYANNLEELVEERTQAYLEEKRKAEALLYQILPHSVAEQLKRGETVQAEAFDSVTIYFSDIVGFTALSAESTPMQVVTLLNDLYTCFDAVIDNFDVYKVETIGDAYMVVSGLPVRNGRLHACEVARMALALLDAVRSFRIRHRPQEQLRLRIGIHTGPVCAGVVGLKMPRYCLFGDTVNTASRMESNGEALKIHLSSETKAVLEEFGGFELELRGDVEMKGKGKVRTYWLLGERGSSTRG

Experiment [2] in a line: NS1 protein of Zika virus - qHTS assay to identify small molecule inhibitors in human HEK 293 cells (AID 1347053). Further: series mostly up to about 46 µM; nearly all actives have a fitted effect of over 55% in size. The essentials: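 HEK 293; 20 h pre-culture, 37 C/5% CO2; cpd 1 h pre-infection; ZIKV MR766, MOI = 0.5, 24 h, 37 C; TR-FRET NS1 readout (two anti-NS1 Abs); norm. to no-virus vs infected.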
Background: qHTS replaces the single test concentration by a dilution series.

Experiment [3] deals with T1, Tyrosine-protein phosphatase non-receptor type substrate 1 (Homo sapiens) + Leukocyte surface antigen CD47 (Homo sapiens) (UniProt P78324+Q08722). The experiment is described as follows: CD47-SIRPalpha protein protein interaction - LANCE assay qHTS validation (AID 1347057; active means well fitted curve in the direction sought with a large enough effect in the signal ratio, with a control signal flat, not every such curve was filed as active; the % refers to the signal ratio; further: series mostly up to about 38 µM). Put shortly: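 First, His-tagged CD47 and Eu-labelled anti-His antibody met the compound for 30 min; next, site-specifically biotinylated SIRPalpha was added for 30 min; finally streptavidin-APC was added before reading the TR-FRET ratio.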
T1 sequence (P78324 whole entry, looked up): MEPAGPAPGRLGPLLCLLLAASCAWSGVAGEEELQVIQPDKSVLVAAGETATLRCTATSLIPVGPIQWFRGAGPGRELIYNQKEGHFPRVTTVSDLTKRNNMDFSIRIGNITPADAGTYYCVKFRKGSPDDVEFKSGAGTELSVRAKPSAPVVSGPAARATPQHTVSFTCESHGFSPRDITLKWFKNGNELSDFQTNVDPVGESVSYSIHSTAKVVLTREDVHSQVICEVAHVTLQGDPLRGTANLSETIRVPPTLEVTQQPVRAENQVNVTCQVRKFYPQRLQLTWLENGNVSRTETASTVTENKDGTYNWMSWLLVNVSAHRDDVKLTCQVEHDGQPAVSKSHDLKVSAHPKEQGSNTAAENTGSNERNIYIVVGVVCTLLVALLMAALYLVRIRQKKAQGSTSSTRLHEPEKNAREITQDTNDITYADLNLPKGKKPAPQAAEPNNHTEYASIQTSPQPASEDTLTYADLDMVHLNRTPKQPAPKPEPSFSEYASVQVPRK
T1 sequence (Q08722 whole entry, looked up): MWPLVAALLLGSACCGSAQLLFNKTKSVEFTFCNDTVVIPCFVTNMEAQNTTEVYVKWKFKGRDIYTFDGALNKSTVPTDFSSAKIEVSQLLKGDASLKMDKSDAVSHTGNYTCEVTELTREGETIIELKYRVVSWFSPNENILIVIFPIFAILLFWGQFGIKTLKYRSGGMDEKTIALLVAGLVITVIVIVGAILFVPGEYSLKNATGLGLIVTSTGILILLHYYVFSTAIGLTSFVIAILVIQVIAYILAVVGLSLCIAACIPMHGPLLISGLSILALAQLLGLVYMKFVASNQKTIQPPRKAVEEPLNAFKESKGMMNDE
A general note: In TR-FRET formats the signal depends on donor and acceptor labels being close together.

The target in experiment [4] is T1, Tyrosine-protein phosphatase non-receptor type substrate 1 (Homo sapiens) + Leukocyte surface antigen CD47 (Homo sapiens). The experiment is described as follows: CD47-SIRPalpha protein protein interaction - HTRF assay qHTS validation (AID 1347058; active means well fitted curve in the direction sought with a large enough effect in the signal ratio, not every such curve was filed as active; the % refers to the signal ratio; further: series mostly up to about 38 µM). Put shortly: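 TR-FRET read (Ch1/Ch2 ratio) of soluble extracellular CD47 and Avi-biotinylated SIRPalpha domains in PBS pH 7.4 with 0.05% IGEPAL; 7-point compound titration. Sequential 30 min room-temperature steps; non-biotinylated SIRPalpha as control inhibitor.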

Experiment [5] has the same target. The experiment is described as follows: CD47-SIRPalpha protein protein interaction - Alpha assay qHTS validation (AID 1347059).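 Further: bead proximity luminescence from CD47 binding SIRPalpha after compound preincubation with SIRPalpha.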 Put shortly:
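Soluble extracellular domains: Avi-tag biotinylated SIRPalpha (25 nM) preincubated 30 min RT with compound, then 6His-CD47 (12.5 nM) 30 min; Ni-NTA acceptor and streptavidin donor beads (10 ug/mL) 30 min, AlphaScreen read. PBS pH 7.4, 0.05% IGEPAL.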

The target of experiment [6] is Parathyroid hormone/parathyroid hormone-related peptide receptor (Homo sapiens) (UniProt Q03431). The experiment is described as follows: qHTS for PTHR1 Agonists: Optimization Screen against the NCGC LOPAC library (AID 1347079).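 Further: GloSensor cAMP luminescence in HEK-293 GP2 cells expressing human PTHR1 with IBMX.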 The essentials: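 Compounds were tested across a qHTS titration. PTHR1-expressing GP2 cells report cAMP rises via GloSensor luminescence after 1 hr compound exposure at 37C with IBMX present.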
Chain of Parathyroid hormone/parathyroid hormone-related peptide receptor (Homo sapiens) (Q03431 whole entry, looked up): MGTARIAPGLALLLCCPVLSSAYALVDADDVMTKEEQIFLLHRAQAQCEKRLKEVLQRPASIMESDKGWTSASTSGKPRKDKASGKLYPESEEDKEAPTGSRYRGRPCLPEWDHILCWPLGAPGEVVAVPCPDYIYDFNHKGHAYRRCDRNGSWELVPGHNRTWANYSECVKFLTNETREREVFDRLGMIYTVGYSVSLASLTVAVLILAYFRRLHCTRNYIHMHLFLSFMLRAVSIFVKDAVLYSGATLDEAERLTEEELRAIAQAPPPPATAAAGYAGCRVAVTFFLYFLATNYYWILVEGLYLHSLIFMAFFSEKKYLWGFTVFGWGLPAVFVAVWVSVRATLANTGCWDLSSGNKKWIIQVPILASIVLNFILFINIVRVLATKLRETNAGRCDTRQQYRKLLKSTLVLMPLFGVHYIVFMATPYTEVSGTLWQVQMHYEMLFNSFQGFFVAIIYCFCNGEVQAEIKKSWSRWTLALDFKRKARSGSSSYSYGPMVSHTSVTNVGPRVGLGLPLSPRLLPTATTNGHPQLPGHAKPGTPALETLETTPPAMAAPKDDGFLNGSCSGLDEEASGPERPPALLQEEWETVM

Experiment [7] is described as follows: qHTS of pediatric cancer cell lines to identify multiple opportunities for drug repurposing: Primary screen for TC32 cells (AID 1347089). Further: nearly all actives have a fitted effect of over 60% in size. The essentials:
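TC32 cells, 500-1,000/well in growth medium, compound-treated 48 h at 37 °C; viability from CellTiter-Glo luminescence. Primary screen: MIPE 11-point (0.78 nM–46 µM final), NPC 8-point (0.59 nM–46 µM final); confirmatory at 11-point dilutions.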

A short description of experiment [8]: qHTS of pediatric cancer cell lines to identify multiple opportunities for drug repurposing: Primary screen for DAOY cells (AID 1347090). Further: nearly all actives have a fitted effect of over 55% in size. Further: potency means the concentration at half of the fitted maximal effect. Put shortly:
(§1)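 Eight- or eleven-point concentration series, 48 h treatment at 37 degrees C in growth media; readout CellTiter-Glo luminescence. Potency and efficacy were taken from the concentration-response curves.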

The nature of experiment [9]: qHTS of pediatric cancer cell lines to identify multiple opportunities for drug repurposing: Primary screen for SK-N-MC cells (AID 1347093). Further: series mostly up to about 46 µM. The essentials: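 Metabolically active cells were quantified by ATP-dependent luminescence (CellTiter-Glo, 15 min at room temperature) following 48 h treatment. Cells had been plated at 500-1,000 per well and settled for 5 h beforehand.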

A short description of experiment [10]: qHTS of pediatric cancer cell lines to identify multiple opportunities for drug repurposing: Primary screen for NB-EBc1 cells (AID 1347095). The essentials: (§2)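 Cells plated at 500-1,000/well in growth medium, compounds added after 5 h. MIPE tested at 11 points (from 0.78 nM), NPC at 8 points (from 0.59 nM). CellTiter-Glo luminescence after 48 h; concentration-response curves from primary screen.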

Experiment [11] in a line: qHTS of pediatric cancer cell lines to identify multiple opportunities for drug repurposing: Primary screen for U-2 OS cells (AID 1347096). Further: nearly all actives have a fitted effect of over 50% in size. Further: potency means the concentration at half of the fitted maximal effect. Put shortly: (§3)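 Cells (500-1,000/well) in growth media were settled 5 h at 37 degrees C, then given compounds for 48 h. Viability was read as CellTiter-Glo luminescence. Primary runs used MIPE at 11 points (0.78 nM-46 µM) and NPC at 8 points (0.59 nM-46 µM); follow-ups used 11 points.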

Experiment [12] in a line: qHTS of pediatric cancer cell lines to identify multiple opportunities for drug repurposing: Primary screen for NB1643 cells (AID 1347099). Further: nearly all actives have a fitted effect of over 50% in size. Put shortly: as §2
Experiment [13] is described as follows: qHTS of pediatric cancer cell lines to identify multiple opportunities for drug repurposing: Primary screen for LAN-5 cells (AID 1347100). Put shortly: as §3
Experiment [14] is described as follows: qHTS of pediatric cancer cell lines to identify multiple opportunities for drug repurposing: Primary screen for SJ-GBM2 cells (AID 1347091). Further: potency means the concentration at half of the fitted maximal effect. The essentials:
as §1

Experiment [15] is described as follows: qHTS of pediatric cancer cell lines to identify multiple opportunities for drug repurposing: Primary screen for A673 cells (AID 1347092). Further: nearly all actives have a fitted effect of over 45% in size. Further: potency means the concentration at half of the fitted maximal effect. The essentials: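 A673 cells (500-1,000 cells/well) were treated 48 hours at 37 degrees C with compounds at 11-point (0.78 nM to 46 µM) or 8-point (0.59 nM to 46 µM) dilutions. Viability read by CellTiter-Glo luminescence; concentration-response curves fitted.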

Experiment [16] in a line: qHTS of pediatric cancer cell lines to identify multiple opportunities for drug repurposing: Primary screen for BT-37 cells (AID 1347094). Further: potency means the concentration at half of the fitted maximal effect. The essentials:
as §2

Experiment [17] in a line: qHTS of pediatric cancer cell lines to identify multiple opportunities for drug repurposing: Primary screen for Saos-2 cells (AID 1347097). Further: nearly all actives have a fitted effect of over 40% in size. Further: potency means the concentration at half of the fitted maximal effect. Put shortly: as §2
Experiment [18] is described as follows: qHTS of pediatric cancer cell lines to identify multiple opportunities for drug repurposing: Primary screen for SK-N-SH cells (AID 1347098). Further: nearly all actives have a fitted effect of over 65% in size. Further: potency means the concentration at half of the fitted maximal effect. The essentials: (§4)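 Cells (500-1,000/well) rested 5 h, then received compounds for 48 h; metabolically active cells were measured by CellTiter-Glo luminescence. Final concentrations spanned up to 46 µM (MIPE, 11-point) or 0.59 nM-46 µM (NPC, 8-point) in primary screens, 11-point in follow-ups.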

The nature of experiment [19]: qHTS of pediatric cancer cell lines to identify multiple opportunities for drug repurposing: Primary screen for BT-12 cells (AID 1347101). Further: nearly all actives have a fitted effect of over 25% in size. Further: potency means the concentration at half of the fitted maximal effect. The essentials: as §4
Experiment [20] addresses Atrial natriuretic peptide receptor 2 (Homo sapiens) (UniProt P20594). The experiment is described as follows: Natriuretic polypeptide receptor (hNpr2) antagonism - Pilot subtype selectivity assay (AID 1347050; calls by dose curve). The essentials: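 cGMP-sensor HEK293/hNpr2 cells; 2% GloSensor reagent 2 h RT; compounds 30 min; baseline luminescence read; 1 nM hNppC agonist 20 min RT; final luminescence read by CCD camera. Antagonism = reduced post-agonist signal.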

Chain of Atrial natriuretic peptide receptor 2 (Homo sapiens) (P20594 whole entry, looked up): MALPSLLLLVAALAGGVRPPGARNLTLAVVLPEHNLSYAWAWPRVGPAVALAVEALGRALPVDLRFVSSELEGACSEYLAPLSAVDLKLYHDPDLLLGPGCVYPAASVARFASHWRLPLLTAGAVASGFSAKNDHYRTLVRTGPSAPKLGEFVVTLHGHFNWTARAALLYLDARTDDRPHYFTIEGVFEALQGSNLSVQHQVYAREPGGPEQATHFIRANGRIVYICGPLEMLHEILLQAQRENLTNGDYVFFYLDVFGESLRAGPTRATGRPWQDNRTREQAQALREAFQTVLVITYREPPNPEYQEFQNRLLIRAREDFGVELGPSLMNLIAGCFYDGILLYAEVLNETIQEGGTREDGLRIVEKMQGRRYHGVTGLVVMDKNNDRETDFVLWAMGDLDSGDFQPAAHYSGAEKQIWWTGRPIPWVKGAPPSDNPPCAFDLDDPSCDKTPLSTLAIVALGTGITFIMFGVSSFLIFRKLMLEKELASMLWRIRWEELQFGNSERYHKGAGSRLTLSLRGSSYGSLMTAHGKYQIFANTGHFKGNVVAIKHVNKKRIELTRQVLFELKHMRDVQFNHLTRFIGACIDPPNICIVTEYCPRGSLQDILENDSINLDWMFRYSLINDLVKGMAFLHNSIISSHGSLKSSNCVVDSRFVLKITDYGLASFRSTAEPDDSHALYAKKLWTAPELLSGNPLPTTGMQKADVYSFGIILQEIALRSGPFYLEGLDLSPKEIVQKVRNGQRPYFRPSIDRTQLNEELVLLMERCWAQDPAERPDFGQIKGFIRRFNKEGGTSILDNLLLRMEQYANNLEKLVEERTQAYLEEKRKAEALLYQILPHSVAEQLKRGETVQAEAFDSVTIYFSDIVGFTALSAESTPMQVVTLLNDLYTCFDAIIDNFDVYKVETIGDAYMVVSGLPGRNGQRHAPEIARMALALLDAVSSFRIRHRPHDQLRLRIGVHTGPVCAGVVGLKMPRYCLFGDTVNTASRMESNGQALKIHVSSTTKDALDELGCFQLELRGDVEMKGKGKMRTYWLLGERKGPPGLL

Take `CC(CN(C)C)CN1c2ccccc2CCc2ccccc21` (stereo unspecified): the outcome in experiment [1], in experiment [3], in [4] and in [5] was inactive. Also, the Potency result in [2], in experiment [6], in experiment [7], in experiment [8], in experiment [9] and in [10] was “inactive” throughout. The Potency entry in [11], in [12] and in [13] was “inactive” throughout.
With `CC(C)(C(=O)O)c1ccc(C(O)CCCN2CCC(C(O)(c3ccccc3)c3ccccc3)CC2)cc1` (stereo unspecified), the Potency result in [2], in experiment [6], in [14], in experiment [15], in [9] and in experiment [16] was “inactive” throughout. The Potency result in experiment [10], in experiment [17], in experiment [18], in [12], in experiment [13] and in experiment [19] was “inactive” each time.
For the compound `CC/C=C(\C(=O)N[C@@H]1C(=O)N2C(C(=O)OCOC(=O)C(C)(C)C)=C(COC(N)=O)CS[C@H]12)c1csc(N)n1`, the Potency result in experiment [2], in experiment [7], in experiment [8], in experiment [14], in experiment [15] and in experiment [9] was “inactive” each time. The Potency entry in [16], in experiment [10], in experiment [11], in [17], in experiment [18] and in experiment [12] was “inactive” in each case. Moreover, the Potency result in [13] and in [19] was “inactive” throughout.
For `CCCCC(CC)COC(=O)c1ccccc1O` (stereo unspecified), the Potency entry in experiment [2], in [7], in experiment [8], in experiment [14], in [15] and in experiment [9] was “inactive” each time. The Potency result in experiment [16], in experiment [10], in [11], in [17], in experiment [18] and in experiment [12] was “inactive” in each case. Besides, the Potency result in experiment [13] and in experiment [19] was “inactive” in each case.
With `CC(C)c1c(C(=O)Nc2ccccc2)c(-c2ccccc2)c(-c2ccc(F)cc2)n1CC[C@@H](O)C[C@@H](O)CC(=O)O`, the Potency result in [2] and in experiment [13] was “inactive” each time. In addition, the result in experiment [3], in experiment [4] and in experiment [5] was inactive. The Potency in experiment [8] was 4.22 µM (active); in experiment [14] it was 11.9 µM (active); in [15] it was 21.1 µM (active); in [16], 24.6 µM (active); in [11], 21.1 µM (active); in [17] it was 0.841 µM (active). Besides, the Potency in experiment [18] was 12.2 µM (active); in experiment [19] it was 1.23 µM (active).
With `CN(C)CC[C@@H](c1ccc(Cl)cc1)c1ccccn1`, the compound was classed as inactive in experiment [1]. Also, the Potency entry in experiment [2], in experiment [6], in experiment [7], in experiment [8], in [14] and in experiment [9] was “inactive” throughout. For the same compound, the Potency entry in experiment [16], in experiment [10], in [17], in [18], in experiment [12] and in [13] was “inactive” throughout. In addition, the Potency result in experiment [19] is “inactive”.
On to `CCCCN(CCCC)CC(O)c1cc(Cl)cc2c1-c1ccc(Cl)cc1/C2=C/c1ccc(Cl)cc1` (stereo unspecified), for which the Potency result in experiment [2], in [7], in experiment [8], in experiment [14], in experiment [9] and in experiment [10] was “inactive” throughout. For the same compound, the Potency result in experiment [11], in experiment [18] and in [12] was “inactive” throughout. Further, the result in experiment [3] was inactive.
Consider `NC1CCN(c2cccc(Cl)n2)CC1`, for which the call in experiment [1] was inactive. Besides, the Potency result in experiment [20], in [2], in experiment [6], in experiment [7], in [8] and in [14] was “inactive” each time. Besides, the Potency result in [9], in experiment [16], in [10], in experiment [11], in experiment [17] and in experiment [18] was “inactive” in each case. The Potency entry in [12], in experiment [13] and in experiment [19] was “inactive” each time.
